# Test results: paper PMC7862700, “An all-to-all approach to the identification of sequence-specific readers for epigenetic DNA modifications on cytosine”
# Tests used:
# Assay in all cases: DAPPL (digital affinity profiling via proximity ligation, sequencing); 10 mM Tris-HCl pH 7.5, 50 mM NaCl, 1 mM DTT, 4% glycerol, room temperature, 30 min; GST-TFs on glutathione beads, 16-mer random dsDNA library, 0.1% formaldehyde crosslink after washing; high values mean tight binding
# FLI1 = target: T1, FLI1 (Homo sapiens, UniProt Q01543 1-452); conditions: protein: recombinant; tags: N-terminal GST; dsDNA, one strand shown
# T1 sequence: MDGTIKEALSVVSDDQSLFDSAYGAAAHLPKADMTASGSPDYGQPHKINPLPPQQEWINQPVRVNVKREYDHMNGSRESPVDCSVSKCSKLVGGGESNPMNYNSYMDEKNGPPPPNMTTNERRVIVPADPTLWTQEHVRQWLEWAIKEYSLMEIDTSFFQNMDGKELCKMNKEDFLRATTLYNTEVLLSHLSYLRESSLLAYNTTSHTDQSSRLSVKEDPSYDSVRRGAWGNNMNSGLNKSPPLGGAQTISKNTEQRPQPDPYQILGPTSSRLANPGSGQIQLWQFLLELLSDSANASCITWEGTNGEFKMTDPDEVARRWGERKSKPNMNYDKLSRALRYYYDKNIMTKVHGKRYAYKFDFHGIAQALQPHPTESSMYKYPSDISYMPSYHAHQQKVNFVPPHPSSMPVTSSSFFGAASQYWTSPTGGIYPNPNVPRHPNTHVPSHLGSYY
# Procedure, shortened: (§1)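 GST fusions of human transcription factors were expressed in yeast and captured with glutathione beads. Once given DNA barcodes and pooled alongside a tag-only sample, they were incubated for 30 min at room temperature with 200 nmole of a random double-stranded 16-mer DNA library in Tris/NaCl/DTT/glycerol buffer, then washed, crosslinked (0.1% formaldehyde), proximity-ligated, PCR-amplified and sequenced on an Illumina NextSeq500. The binding signal of each hexamer is its read frequency for a factor divided by its frequency for the tag-only sample.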
# ELK1 = target: T2, ELK1 (Homo sapiens, UniProt P19419 1-428); conditions: protein: recombinant; tags: N-terminal GST; dsDNA, one strand shown
# T2 sequence: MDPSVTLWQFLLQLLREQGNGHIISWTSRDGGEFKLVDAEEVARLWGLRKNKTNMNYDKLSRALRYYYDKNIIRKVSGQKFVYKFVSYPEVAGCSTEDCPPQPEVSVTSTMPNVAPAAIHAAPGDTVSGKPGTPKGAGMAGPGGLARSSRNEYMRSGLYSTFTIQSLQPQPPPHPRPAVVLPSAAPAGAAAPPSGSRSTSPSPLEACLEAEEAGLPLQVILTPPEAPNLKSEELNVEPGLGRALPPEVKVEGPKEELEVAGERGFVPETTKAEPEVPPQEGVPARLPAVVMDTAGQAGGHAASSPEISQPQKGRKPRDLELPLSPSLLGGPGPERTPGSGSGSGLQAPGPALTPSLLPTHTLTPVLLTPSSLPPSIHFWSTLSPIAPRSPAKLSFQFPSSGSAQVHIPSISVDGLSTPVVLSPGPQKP
# Procedure, shortened: as §1
# GABPA = target: T3, GABPA (Homo sapiens, UniProt Q06546 1-454); conditions: protein: recombinant; tags: N-terminal GST; dsDNA, one strand shown
# T3 sequence: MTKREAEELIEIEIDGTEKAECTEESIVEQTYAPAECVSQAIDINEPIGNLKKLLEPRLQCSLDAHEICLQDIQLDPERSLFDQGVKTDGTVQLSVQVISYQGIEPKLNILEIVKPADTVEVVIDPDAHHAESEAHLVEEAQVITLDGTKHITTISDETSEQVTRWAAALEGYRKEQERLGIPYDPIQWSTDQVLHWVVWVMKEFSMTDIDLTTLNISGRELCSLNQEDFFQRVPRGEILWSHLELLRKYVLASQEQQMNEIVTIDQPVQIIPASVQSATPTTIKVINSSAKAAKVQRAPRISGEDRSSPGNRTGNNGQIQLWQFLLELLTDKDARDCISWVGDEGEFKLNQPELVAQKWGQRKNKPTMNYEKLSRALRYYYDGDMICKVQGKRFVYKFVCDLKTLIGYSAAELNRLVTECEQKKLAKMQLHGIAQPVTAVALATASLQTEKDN
# Procedure, shortened: as §1
# ERG = target: T4, ERG (Homo sapiens, UniProt P11308 1-479); conditions: protein: recombinant; tags: N-terminal GST; dsDNA, one strand shown
# T4 sequence: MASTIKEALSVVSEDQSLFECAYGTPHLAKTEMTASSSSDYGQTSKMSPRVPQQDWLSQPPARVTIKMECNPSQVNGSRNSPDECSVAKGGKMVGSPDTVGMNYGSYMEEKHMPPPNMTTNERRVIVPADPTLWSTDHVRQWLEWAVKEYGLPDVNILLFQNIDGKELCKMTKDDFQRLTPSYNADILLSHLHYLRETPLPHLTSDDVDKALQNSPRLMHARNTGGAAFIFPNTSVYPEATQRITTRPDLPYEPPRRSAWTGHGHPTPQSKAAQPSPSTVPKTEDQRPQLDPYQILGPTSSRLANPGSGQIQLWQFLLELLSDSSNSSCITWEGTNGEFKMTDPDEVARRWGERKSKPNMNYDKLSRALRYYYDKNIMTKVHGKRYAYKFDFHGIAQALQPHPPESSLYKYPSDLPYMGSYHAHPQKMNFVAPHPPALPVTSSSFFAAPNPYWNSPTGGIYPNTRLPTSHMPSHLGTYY
# Procedure, shortened: as §1
# ELF1 = ELF1 (Homo sapiens, UniProt P32519 1-619); conditions: protein: recombinant; tags: N-terminal GST; dsDNA, one strand shown
# ELF1, sequence (P32519 whole entry): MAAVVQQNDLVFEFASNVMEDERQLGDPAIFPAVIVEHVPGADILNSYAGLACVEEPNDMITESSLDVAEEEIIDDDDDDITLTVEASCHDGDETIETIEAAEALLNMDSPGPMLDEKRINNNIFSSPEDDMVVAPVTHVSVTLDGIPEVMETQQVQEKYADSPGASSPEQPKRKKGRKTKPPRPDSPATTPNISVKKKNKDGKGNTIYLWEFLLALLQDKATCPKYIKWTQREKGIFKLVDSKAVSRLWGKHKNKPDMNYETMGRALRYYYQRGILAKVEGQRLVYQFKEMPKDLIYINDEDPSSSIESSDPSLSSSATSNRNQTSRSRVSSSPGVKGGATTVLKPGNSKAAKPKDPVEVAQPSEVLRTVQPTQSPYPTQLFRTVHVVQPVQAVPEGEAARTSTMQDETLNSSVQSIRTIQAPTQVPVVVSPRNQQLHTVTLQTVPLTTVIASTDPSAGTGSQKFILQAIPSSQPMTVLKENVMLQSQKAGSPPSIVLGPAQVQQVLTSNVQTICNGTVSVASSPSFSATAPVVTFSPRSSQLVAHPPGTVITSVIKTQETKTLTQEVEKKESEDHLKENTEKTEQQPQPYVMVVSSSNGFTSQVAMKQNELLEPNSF
# Procedure, shortened: as §1
# EHF = target: T5, EHF (Homo sapiens, UniProt Q9NZC4 1-300); conditions: protein: recombinant; tags: N-terminal GST; dsDNA, one strand shown
# T5 sequence: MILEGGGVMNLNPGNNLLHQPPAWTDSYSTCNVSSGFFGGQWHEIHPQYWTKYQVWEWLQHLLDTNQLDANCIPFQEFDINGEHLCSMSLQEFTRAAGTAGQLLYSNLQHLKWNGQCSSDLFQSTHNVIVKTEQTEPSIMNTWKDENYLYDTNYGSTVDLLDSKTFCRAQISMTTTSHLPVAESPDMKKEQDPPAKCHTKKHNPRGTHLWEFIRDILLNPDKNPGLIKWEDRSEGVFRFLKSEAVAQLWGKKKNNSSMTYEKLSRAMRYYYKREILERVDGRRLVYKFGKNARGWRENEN
# Procedure, shortened: as §1
# SPI1 = SPI1 (Homo sapiens, UniProt P17947 1-270); conditions: protein: recombinant; tags: N-terminal GST; dsDNA, one strand shown
# Procedure, shortened: as §1
# SPIB = SPIB (Homo sapiens, UniProt Q01892 1-262); conditions: protein: recombinant; tags: N-terminal GST; dsDNA, one strand shown
# SPIB, sequence (Q01892 whole entry): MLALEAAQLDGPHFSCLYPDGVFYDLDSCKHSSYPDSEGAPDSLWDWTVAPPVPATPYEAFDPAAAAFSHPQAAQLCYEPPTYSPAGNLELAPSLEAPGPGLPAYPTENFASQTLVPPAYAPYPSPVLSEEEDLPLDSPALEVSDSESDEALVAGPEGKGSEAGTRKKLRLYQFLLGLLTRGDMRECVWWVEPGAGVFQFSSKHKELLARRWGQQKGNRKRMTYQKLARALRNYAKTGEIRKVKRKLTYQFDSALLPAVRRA
# Procedure, shortened: as §1
# ELK3 = target: T6, ELK3 (Homo sapiens, UniProt P41970 1-407); conditions: protein: recombinant; tags: N-terminal GST; dsDNA, one strand shown
# T6 sequence: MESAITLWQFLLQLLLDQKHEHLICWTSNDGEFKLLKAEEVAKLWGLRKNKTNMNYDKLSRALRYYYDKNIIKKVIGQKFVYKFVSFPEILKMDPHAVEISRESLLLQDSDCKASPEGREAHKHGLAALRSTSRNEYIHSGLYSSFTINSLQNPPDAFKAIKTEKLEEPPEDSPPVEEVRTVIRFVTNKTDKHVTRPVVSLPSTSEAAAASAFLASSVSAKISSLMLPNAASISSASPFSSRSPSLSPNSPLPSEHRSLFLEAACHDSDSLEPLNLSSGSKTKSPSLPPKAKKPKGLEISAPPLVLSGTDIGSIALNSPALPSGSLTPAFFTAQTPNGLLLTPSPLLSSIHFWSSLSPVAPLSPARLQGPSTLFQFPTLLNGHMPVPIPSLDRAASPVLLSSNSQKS
# Procedure, shortened: as §1
# FEV = target: T7, FEV (Homo sapiens, UniProt Q99581 1-238); conditions: protein: recombinant; tags: N-terminal GST; dsDNA, one strand shown
# T7 sequence: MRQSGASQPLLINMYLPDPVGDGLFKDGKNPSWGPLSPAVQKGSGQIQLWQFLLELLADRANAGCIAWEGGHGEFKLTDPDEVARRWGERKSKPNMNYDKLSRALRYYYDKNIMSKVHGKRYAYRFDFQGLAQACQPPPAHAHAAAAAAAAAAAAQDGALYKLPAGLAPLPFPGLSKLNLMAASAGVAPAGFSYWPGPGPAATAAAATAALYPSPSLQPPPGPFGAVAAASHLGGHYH
# Procedure, shortened: as §1
# ETV5 = ETV5 (Homo sapiens, UniProt P41161 1-510); conditions: protein: recombinant; tags: N-terminal GST; dsDNA, one strand shown
# ETV5, sequence (P41161 whole entry): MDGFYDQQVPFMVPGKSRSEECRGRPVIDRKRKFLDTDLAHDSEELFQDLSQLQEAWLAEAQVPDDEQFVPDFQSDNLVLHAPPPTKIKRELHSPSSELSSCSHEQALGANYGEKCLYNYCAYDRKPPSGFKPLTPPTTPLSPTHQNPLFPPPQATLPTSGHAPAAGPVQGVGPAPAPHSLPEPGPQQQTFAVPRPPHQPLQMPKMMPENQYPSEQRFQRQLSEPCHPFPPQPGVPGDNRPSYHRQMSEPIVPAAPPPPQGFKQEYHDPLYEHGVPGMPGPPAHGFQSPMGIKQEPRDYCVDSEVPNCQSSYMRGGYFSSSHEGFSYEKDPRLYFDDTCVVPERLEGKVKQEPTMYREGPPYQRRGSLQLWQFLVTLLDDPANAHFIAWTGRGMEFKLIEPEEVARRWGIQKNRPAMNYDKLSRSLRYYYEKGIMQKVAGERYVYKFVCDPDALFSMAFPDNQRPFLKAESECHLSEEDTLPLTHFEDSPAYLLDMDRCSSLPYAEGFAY
# Procedure, shortened: as §1
# HSF1 = HSF1 (Homo sapiens, UniProt Q00613 1-529); conditions: protein: recombinant; tags: N-terminal GST; chain copies: 3; dsDNA, one strand shown
# HSF1, sequence (Q00613 whole entry): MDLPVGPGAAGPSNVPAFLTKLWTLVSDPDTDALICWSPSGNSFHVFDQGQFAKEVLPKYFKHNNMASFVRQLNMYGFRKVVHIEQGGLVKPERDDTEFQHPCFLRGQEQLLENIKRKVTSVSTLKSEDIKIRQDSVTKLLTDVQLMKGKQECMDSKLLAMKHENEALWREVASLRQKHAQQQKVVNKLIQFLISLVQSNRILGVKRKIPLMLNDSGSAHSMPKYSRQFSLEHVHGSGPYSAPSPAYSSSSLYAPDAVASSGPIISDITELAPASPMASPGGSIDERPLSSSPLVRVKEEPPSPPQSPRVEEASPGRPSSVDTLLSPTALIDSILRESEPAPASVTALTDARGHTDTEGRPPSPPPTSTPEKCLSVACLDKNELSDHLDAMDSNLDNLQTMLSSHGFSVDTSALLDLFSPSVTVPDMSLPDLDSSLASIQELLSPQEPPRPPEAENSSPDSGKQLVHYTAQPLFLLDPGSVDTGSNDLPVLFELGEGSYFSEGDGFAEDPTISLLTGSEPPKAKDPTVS
# Procedure, shortened: as §1
# SPIC = target: T8, SPIC (Homo sapiens, UniProt Q8N5J4 1-248); conditions: protein: recombinant; tags: N-terminal GST; dsDNA, one strand shown
# T8 sequence: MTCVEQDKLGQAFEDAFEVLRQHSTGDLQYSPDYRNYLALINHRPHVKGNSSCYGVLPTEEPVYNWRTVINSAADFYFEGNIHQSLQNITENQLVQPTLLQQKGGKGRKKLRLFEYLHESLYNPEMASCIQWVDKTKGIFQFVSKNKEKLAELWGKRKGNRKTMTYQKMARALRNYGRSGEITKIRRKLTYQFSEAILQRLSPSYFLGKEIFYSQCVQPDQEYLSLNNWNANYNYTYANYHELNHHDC
# Procedure, shortened: as §1
# ELF4 = ELF4 (Homo sapiens, UniProt Q99607 1-663); conditions: protein: recombinant; tags: N-terminal GST; dsDNA, one strand shown
# ELF4, sequence (Q99607 whole entry): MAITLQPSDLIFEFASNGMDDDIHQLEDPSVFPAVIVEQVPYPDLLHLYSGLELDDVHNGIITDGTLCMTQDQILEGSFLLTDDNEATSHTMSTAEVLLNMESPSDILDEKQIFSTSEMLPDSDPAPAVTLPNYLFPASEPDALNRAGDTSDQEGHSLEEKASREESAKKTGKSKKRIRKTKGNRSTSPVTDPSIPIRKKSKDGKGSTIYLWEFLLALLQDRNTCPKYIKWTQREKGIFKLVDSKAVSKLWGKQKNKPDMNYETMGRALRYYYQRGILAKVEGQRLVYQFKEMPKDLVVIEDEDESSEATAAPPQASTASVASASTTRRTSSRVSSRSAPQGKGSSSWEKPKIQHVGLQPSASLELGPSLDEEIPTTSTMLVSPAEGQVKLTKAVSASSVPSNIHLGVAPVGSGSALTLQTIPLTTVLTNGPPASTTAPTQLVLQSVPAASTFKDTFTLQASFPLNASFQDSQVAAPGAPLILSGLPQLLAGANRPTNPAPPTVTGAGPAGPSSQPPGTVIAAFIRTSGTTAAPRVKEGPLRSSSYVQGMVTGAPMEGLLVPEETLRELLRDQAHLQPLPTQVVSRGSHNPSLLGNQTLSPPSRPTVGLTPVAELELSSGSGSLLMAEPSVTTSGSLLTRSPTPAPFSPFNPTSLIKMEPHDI
# Procedure, shortened: as §1
# ELK4 = target: T9, ELK4 (Homo sapiens, UniProt P28324-2 1-405); conditions: protein: recombinant; tags: N-terminal GST; dsDNA, one strand shown
# T9 sequence: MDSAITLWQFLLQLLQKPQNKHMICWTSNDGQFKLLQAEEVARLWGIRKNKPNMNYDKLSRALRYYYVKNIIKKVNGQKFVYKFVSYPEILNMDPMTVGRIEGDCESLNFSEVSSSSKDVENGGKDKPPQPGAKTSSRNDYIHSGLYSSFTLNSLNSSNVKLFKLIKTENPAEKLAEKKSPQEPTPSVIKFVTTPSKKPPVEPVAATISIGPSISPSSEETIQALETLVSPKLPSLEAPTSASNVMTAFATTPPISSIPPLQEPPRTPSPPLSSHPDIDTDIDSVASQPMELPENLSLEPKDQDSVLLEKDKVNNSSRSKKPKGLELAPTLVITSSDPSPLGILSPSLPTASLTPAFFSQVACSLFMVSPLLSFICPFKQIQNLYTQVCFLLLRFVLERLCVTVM
# Procedure, shortened: as §1
# ETV2 = target: T10, ETV2 (Homo sapiens, UniProt O00321 1-342); conditions: protein: recombinant; tags: N-terminal GST; dsDNA, one strand shown
# T10 sequence: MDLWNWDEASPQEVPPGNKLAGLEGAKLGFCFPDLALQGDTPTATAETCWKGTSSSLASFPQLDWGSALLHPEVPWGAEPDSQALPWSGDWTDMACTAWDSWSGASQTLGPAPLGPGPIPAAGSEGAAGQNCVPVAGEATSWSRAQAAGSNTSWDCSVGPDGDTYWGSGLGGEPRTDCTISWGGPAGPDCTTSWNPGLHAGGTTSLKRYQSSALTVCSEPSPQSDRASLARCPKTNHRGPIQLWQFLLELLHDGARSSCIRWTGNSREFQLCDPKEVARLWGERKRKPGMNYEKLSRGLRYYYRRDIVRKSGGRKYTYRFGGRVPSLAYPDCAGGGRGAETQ
# Procedure, shortened: as §1
# ELF3 = target: T11, ELF3 (Homo sapiens, UniProt P78545 1-371); conditions: protein: recombinant; tags: N-terminal GST; dsDNA, one strand shown
# T11 sequence: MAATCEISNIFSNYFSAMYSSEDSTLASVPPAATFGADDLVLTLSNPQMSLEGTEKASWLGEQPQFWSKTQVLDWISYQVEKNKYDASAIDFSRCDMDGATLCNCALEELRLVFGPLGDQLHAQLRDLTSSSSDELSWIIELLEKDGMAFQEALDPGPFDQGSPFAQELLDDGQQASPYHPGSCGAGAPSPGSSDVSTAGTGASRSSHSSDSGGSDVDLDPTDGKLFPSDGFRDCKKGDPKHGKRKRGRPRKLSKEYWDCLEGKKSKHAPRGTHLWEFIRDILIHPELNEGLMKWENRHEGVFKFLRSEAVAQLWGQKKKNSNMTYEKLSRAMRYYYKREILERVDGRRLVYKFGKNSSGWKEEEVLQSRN
# Procedure, shortened: as §1
# CRX = CRX (Homo sapiens, UniProt O43186 1-299); conditions: protein: recombinant; tags: N-terminal GST; dsDNA, one strand shown
# CRX, sequence (O43186 whole entry): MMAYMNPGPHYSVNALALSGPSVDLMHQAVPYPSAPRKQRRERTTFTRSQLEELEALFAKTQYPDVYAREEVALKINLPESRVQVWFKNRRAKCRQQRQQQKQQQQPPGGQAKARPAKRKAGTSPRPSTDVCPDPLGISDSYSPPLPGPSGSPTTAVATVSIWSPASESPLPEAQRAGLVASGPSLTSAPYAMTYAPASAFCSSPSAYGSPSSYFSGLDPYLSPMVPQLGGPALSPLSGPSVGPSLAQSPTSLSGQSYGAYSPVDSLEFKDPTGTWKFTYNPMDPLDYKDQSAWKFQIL
# Procedure, shortened: as §1
# ETV1 = ETV1 (Homo sapiens, UniProt P50549 1-477); conditions: protein: recombinant; tags: N-terminal GST; dsDNA, one strand shown
# ETV1, sequence (P50549 whole entry): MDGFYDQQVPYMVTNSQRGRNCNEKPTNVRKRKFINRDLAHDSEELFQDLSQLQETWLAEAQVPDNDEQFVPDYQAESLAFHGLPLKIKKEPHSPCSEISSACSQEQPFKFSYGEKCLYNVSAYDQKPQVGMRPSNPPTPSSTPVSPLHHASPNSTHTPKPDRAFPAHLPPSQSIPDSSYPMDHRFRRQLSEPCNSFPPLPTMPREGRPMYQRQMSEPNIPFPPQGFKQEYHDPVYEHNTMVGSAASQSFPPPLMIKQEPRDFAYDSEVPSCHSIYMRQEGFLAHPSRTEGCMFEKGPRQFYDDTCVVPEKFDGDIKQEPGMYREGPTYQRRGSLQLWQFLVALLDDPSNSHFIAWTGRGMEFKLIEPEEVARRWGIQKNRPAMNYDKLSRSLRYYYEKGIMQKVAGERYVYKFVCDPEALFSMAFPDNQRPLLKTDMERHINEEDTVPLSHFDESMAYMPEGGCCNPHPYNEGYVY
# Procedure, shortened: as §1
sequence,measurement,setting,value
ATAAAC,binding signal,FLI1,"1.22 fold enrichment (6-mer frequency, TF over GST control)"
same,binding signal,ELK1,"1.16 fold enrichment (6-mer frequency, TF over GST control)"
same,binding signal,GABPA,"1.11 fold enrichment (6-mer frequency, TF over GST control)"
same,binding signal,ERG,"1.11 fold enrichment (6-mer frequency, TF over GST control)"
same,binding signal,ELF1,"1.14 fold enrichment (6-mer frequency, TF over GST control)"
same,binding signal,EHF,"1.07 fold enrichment (6-mer frequency, TF over GST control)"
same,binding signal,SPI1,"1.14 fold enrichment (6-mer frequency, TF over GST control)"
same,binding signal,SPIB,"1.19 fold enrichment (6-mer frequency, TF over GST control)"
same,binding signal,ELK3,"1.14 fold enrichment (6-mer frequency, TF over GST control)"
same,binding signal,FEV,"1.13 fold enrichment (6-mer frequency, TF over GST control)"
same,binding signal,ETV5,"1.19 fold enrichment (6-mer frequency, TF over GST control)"
same,binding signal,HSF1,"1.27 fold enrichment (6-mer frequency, TF over GST control)"
same,binding signal,SPIC,"1.2 fold enrichment (6-mer frequency, TF over GST control)"
same,binding signal,ELF4,"1.16 fold enrichment (6-mer frequency, TF over GST control)"
same,binding signal,ELK4,"1.13 fold enrichment (6-mer frequency, TF over GST control)"
same,binding signal,ETV2,"1.19 fold enrichment (6-mer frequency, TF over GST control)"
same,binding signal,ELF3,"1.13 fold enrichment (6-mer frequency, TF over GST control)"
same,binding signal,CRX,"1.5 fold enrichment (6-mer frequency, TF over GST control)"
same,binding signal,ETV1,"1.11 fold enrichment (6-mer frequency, TF over GST control)"
